Results reported in the supplement of paper PMC11417369.
In all, about 25,000 sequences were measured (“ln(normalized median fluorescence intensity)”: median about 7.1, highest 2% from about 10 on). The sample holds the highest values, similar sequences and a random draw of the others, so the mix is not that of the screen.

Test system: PfSIP2 AP2 domain 1 (GST-tagged)
Assay: gcPBM binding intensity (ln(normalized median fluorescence intensity)); higher = stronger DNA binding
In short: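 Probes on an Agilent 4 × 180k array were primer-extended, double-stranded and 36 bp long, taken from intergenic genomic regions, with negative controls added. GST-tagged P. falciparum DNA-binding domains from E. coli, about 25 μg on average, were applied to the array for 1 h in 1× PBS containing 1% milk, 0.2 mg/ml BSA, 0.5% salmon testes DNA and 0.03% Triton X-100. Binding intensity, obtained after Alexa488 anti-GST antibody detection and a 488 nm scan, is the highest Masliner-normalised natural-log median intensity across replicate spots of either probe orientation.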

Sequence | gcPBM binding intensity (ln)
ATTTTCTTTTCCATAGTGCAATATAATTATCCATCA [GTGCAC_site9547] | 8.36
TTTAATTTTTATATAACACACATATTGTAATTATGT [CACACA_site4566] | 6.97
TATATATATATATATATATATATGTATGTGCATTTA [TGCATGCA_negctrl_site53] | 9.08
AATCATTTATTGATGGTGCAATATACCATCTAATGA [GTGCAC_site9440] | 9.44
TTTTTTTTTTTTTTGGTGCACATAGAAATTCTAAAA [GTGCAC_site9809] | 11.3
TATATATTATACACGTGTACACATTATAACAATATA [XGTACX_site7799] | 7.4
TGTTATTTTAAAAAAAAAATTATTAACTTAAAAAAA [CACACA_negctrl_site1641] | 6.68
AAGAGGATACACAATGTGCACTTTTTTTTTTTTTTT [GTGCAC_site9415] | 10.5
AAAATACATGGACACACACACACACCGATATATATA [CACACA_site5885] | 7.4
ACCTATTTCAAACACACACACACACCCACAAACATA [CACACA_site977] | 7.62
GTAATATTAAAATATACACACATAGAATATATATAT [CACACA_site4391] | 8.8
TATATAAACCCACCTACACACACAACGTAAATGCAT [CACACA_site8702] | 7.1
ATAAATAAAACAACAGTGCAATAAAATTAGTTGAGG | 7.5
TAAACATAAATATGCACACATATACAGATATTCATA [CACACA_site5471] | 7.04
TGTAGAAATGGGTGCACACACATATAAAATCTATAT [CACACA_site7224] | 12.2
AAAATTAACGAGTGCACACATATTTAGATAAAATAC [CACACA_site2936] | 11.2
ATAACATACATAACAACACACAATATTTATAGGTAT [CACACA_site6243] | 7.12
AATTCATTTTACCCATGTACACAATTATATTTTATA [XGTACX_site4127] | 7.23
GCCGCACCCAGATACGCACACAAGAAAAAAATATTC [CACACA_site3456] | 11.1

Sequence | gcPBM binding intensity (ln)
TATGAACACCAACACACACACAAAAAAAAAAAAAAA [CACACA_site2013] | 7.3
CCTAAAGTGTAAAATTCACACACATATATATATATA [CACACA_site8385] | 8.94
TAATCATTTTAGCTTACACACAAAATTTTGTTATAA [CACACA_site2939] | 6.93
TATGTACACCCATATACACACCTCTATAATATATAT [CACACA_site4563] | 7.29
AATAATAAAATAAAGGCATGCACAATATGCTATAAA [TGCATGCA_site645] | 7.49
AAGAAAAATATATATATAAATAAATAAATATATATA [TGCATGCA_negctrl_site330] | 6.98
TCTTTATCCTTTCTCTTTTTATTAATTATAATATTC [TGCATGCA_negctrl_site584] | 6.99
CATATTTACTATCACACACACGATATATATAAATAT [CACACA_site1241] | 7.25
TTTATTTTATCATTTGCACACGCACCCCCACATAAA [CACACA_site8007] | 11.5
TAAACATAAATATGCACACATATACATATATTCATA [CACACA_site2667] | 7.34
ATTATCCATCAAAAGGTGCAAATTTTTAATTATAAA [GTGCAC_site9932] | 11.1
GAAAAATTAAAAATAACACACACATATATATATTTA [CACACA_site8896] | 6.98
ATCAAAATTGTCATTACACACCTTTATTTTTATAAT [CACACA_site5071] | 7.12
ATAGATGCATATTATACACACATATGTAAATACATT [CACACA_site4691] | 7.06
ACACATTATAACAAGGTGCAATTTTTATACACATGT [GTGCAC_site9866] | 10.4
CAAATAATATTATGAAGTACTTCAAATTTTGAAAGA [XGTACX_site2530] | 6.98
AACCATTTTAAATATGCACACAGATGCACTAACACA [CACACA_site8565] | 11
TGTGTGTGTATATGTGTGCACATATAAAATAGAAGA [GTGCAC_site9714] | 8.95
ATATGTAAATAAATATGTACTCATTTATTATTTTAT [XGTACX_site8748] | 7.06

Sequence | gcPBM binding intensity (ln)
TTTTATATTTTAAGAGTGCATTTTATATCTTTTTCT | 8.74
TTAAAAATGTGTGTGCGTACATAATATTTCGAAAAA [XGTACX_site8197] | 7.03
TATATATATATAGACACACACACACCCATATATATA [CACACA_site4117] | 9.12
AATAAATTCATGATAGTGCAAAAATTATTTTTGTTA | 8.49
TTTCTTTTTTTTTAATGTACTTTTTTTATAAAAGGT [XGTACX_site5688] | 7.27
AACACACACATATATATATATATATATATATATATA [GTGCAC_negctrl_site573] | 9.64
GAATATGAATATTTGCGTACTTATATAACTGTTCTA [XGTACX_site883] | 6.83
ATATATATATATGTATGTATATATATATGTTTGATT [XGTACX_negctrl_site62] | 9.56
TATTCAGGTCCAATGGTGCAATATATTTTTGTAATA [GTGCAC_site9607] | 10.5
TATAATATTTGGTGCACACAAATTAACAACTGTTTA [CACACA_site3742] | 11.7
ATATAATCTGAGTGCACACAAATAAATAAACATACA [CACACA_site422] | 10.4
AAAAATAATCATTAGGTGCAAAAAATATATATATAT [GTGCAC_site9631] | 9.96
GACATATTCCCCCCCACACACACACCCACATACATA [CACACA_site2302] | 9.81
AAAAATAAGATATATACACACATATAAATATAAATA [CACACA_site7396] | 6.82
TATATATATATATGTGGTACATAAAATTATTATTTT [XGTACX_site4554] | 9.55
AAAATATAAAGTATTTGTACATAATATATTTTTAAA [XGTACX_site3494] | 6.81
AATATTTGCCTATGTTGTACTGACATTTTTTTAAGT [XGTACX_site6836] | 7.06
AATTGAGAAGTGTGTTGTACATAATGGCACATACCT [XGTACX_site1370] | 7.22
TATAACTTTTTTATTACACACCTATGCAATATTATA [CACACA_site6570] | 7
